# NPR1 antag – blocks ANP-stimulated signaling of human Npr1 receptor | Potency, µM (highest dose often 46.3 µM), hits mostly inhibitors | hit rate 1.6% among 76,000 | P16066 | AID 1347048 | HEK293 hNpr1 GloSensor cGMP, ANP-stimulated luminescence; calls by dose curve; further: nearly all actives have a fitted effect of over 60% in size
#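 Compound pre-incubated 30 min at room temperature on GloSensor-loaded HEK293 cells stably carrying hNpr1 and the pGS-40F cGMP biosensor. Stimulation uses hNppA at 0.1 nM final; luminescence is taken at baseline and 20 min post-agonist.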
# GPT2 inhibitor – GPT2 alanine aminotransferase inhibition; Potency, µM (highest dose often 57.7 µM), hits mostly inhibitors; hit rate 0.25% among 100,000; Q8TD30; Recombinant GPT2, coupled pyruvate oxidase/HRP Amplex Red fluorescence; further: nearly all actives have a fitted effect of over 60% in size
#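 Recombinant GPT2 (10ng/uL) with 250uM a-KG and 2mM L-alanine, 30 min at room temperature, in HEPES pH 7.5 buffer. Pyruvate detected by pyruvate oxidase/HRP/Amplex Red fluorescence after 30 min in the dark; AOA (50uM) as positive control.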
# NIH3T3 tox – kills NIH 3T3 cells | NIH 3T3 viability, CellTiter-Glo ATP luminescence, 48-72 h | Potency, µM (top dose mostly 96.7 µM), usual class: inhibitors | hit rate 4.3% among 94,000 | AID 1345082; further: nearly all actives have a fitted effect of over 55% in size
#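 Luminescent ATP readout (CellTiter-Glo, 10 min RT) after 48 or 72 hr compound exposure of NIH 3T3 cells seeded at 400 cells/well in 1536-well format; quantitative HTS.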
# Luciferase inh – Photinus pyralis luciferase inhibition. purified P. pyralis luciferase, luminescence, biochemical. P08659. hit rate 2.5% among 76,000. AID 1347043. Potency, µM (doses to about 115 µM), most hits filed as inhibitors; further: nearly all actives have a fitted effect of over 65% in size
#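 Purified 10nM P. pyralis luciferase with 10uM D-luciferin and 10uM ATP in 50mM Tris acetate pH 7.5, 10mM Mg acetate, 0.01% Tween-20, 0.05% BSA. qHTS titration; luminescence read by CCD imager.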
# HEK cytotox – kills HEK 293 cells; AID 1345083; Potency, µM (series often up to 115 µM), usual class: inhibitors; hit rate 6.6% among 94,000; HEK 293 viability, ATP luminescence (CellTiter-Glo), 48-72 h; further: nearly all actives have a fitted effect of over 60% in size
#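 HEK 293 cells seeded at 250 cells/well were exposed to compound for 48 or 72 hr at 37 degree Celsius. Viability taken as ATP content by CellTiter-Glo luminescence.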
# Hits are given with their value; i = inactive; ? = inconclusive; nt = no result given; ! = a repeat was not active. A selection: hits, their analogues and other compounds. The true share with any hit is near 10%. Unless noted, the call rests on the fitted dose curve; in most records, active means well fitted curve in the direction sought with a large enough effect; inconclusive means small, poorly fitted or top-dose-only effect, or another doubt; inactive means no such curve, though single readings can be large; an effect the other way counts as inactive or inconclusive.
SMILES,NPR1 antag,GPT2 inhibitor,NIH3T3 tox,Luciferase inh,HEK cytotox
CCOc1ccc(NC(=O)c2cc3n(n2)CC(c2ccc4c(c2)OCO4)OC3)cc1 (stereo not given),16µM,i,?,?,22µM
COc1ccc(-c2nn(-c3cc(C)ccc3C)c(OC(C)=O)c2-c2ccc(NC(C)=O)cc2)c(OC)c1,i,2.82µM,i,i,i
CC(C)CNC(=O)c1nc2cccnc2n(CCc2ccccc2)c1=O,nt,i,?,nt,?
O=C1NC2(CCN(Cc3ccccc3C(F)(F)F)C2)Oc2ccccc21 (stereo not given),i,i,i,i,i
COc1ccc(NC(=O)Cn2c(-c3ccc(Cl)cc3)nc(C)c(CCO)c2=O)cc1,i,i,i,i,?
COC(=O)C1=C(C)N=C2SC=C(CC(=O)NCc3cccc(F)c3)N2C1c1ccccc1 (stereo not given),i,i,?,i,?
Cc1ccc(C(=O)N2CCC3(CC2)N=C(c2ccc(C)cc2)NO3)cc1,i,i,i,35µM,i
O=C(Nc1cccc(-c2nnc3n2CCCC3)c1)c1cc(-c2ccccc2)n[nH]1,?,i,i,2.24µM,28.2µM
COc1cccc(C(=O)N2CCCC(c3noc(COc4ccccc4)n3)C2)c1 (stereo not given),i,i,i,i,?
COc1ccc(C(=O)N2CCC3(CC2)NCCc2c3[nH]c3ccccc23)cc1F,i,i,?,i,13µM
O=C(C1CC1)N1CCCN(c2ccnc3ccnn23)CC1,nt,i,i,nt,i
Cc1ccc(-c2noc([C@@H]3C[C@H](NC(=O)Nc4cccc(F)c4)CN3C)n2)cc1,?,i,?,63µM,63µM
CCOC(=O)C1(Cc2ccccc2Cl)CCN(Cc2cccnc2)CC1,i,i,?,i,?
O=C(c1cccc(Cl)c1)N1CCCN(c2ccc3nnc(C4CC4)n3n2)CC1,nt,nt,i,nt,i
Cn1ccc2c(C(=O)NCCC(N)=O)nc(-c3ccccc3C(F)(F)F)cc21,i,i,?,i,?
O=C(c1cccc(Cl)c1)N1CCC2(C1)NC(=O)N(Cc1ccc(Cl)cc1)C2=O (stereo not given),?,i,39.8µM,i,?
Cc1ccc(C(=O)N2CCN(C(=O)c3nnn4c3COC(c3ccc(C)cc3)C4)CC2)cc1 (stereo not given),i,i,i,i,?
Cc1nnc2ccc(N3CCCN(C(=O)Cc4ccc(F)cc4)CC3)nn12,nt,nt,i,nt,i
COc1cccc(C(=O)NC2CCCN(Cc3ccc(-c4cc(C)cc(C)c4)cc3)C2)c1 (stereo not given),nt,i,39.8µM,nt,?
COc1cccc(NC(=O)Cc2c[nH]c3ncc(-c4ccccc4C)cc23)c1,?,i,?,i,71µM
COCc1ccc(C(=O)N2CCC(c3[nH]ncc3-c3ccccc3)CC2)o1,i,i,i,i,i
O=C(c1cccc(Cl)c1)N1CCN(c2nccc(Nc3ccccc3Cl)n2)CC1,nt,i,?,nt,?
COc1cccc(C(=O)N2CCC(N3C[C@H](O)C[C@H]3C(=O)N3CCc4ccccc43)CC2)c1,i,i,i,i,i
COc1ccc(C(C)NC(=O)C2CCN(C(=O)c3ncn4c3COC(c3ccccc3)C4)CC2)cc1 (stereo not given),i,i,i,28µM,i
CN1C[C@@H]2CCCN3CCC[C@@H]([C@H]23)[C@H]1CCCC(=O)NCc1ccccc1,i,i,i,i,i
SMILES,NPR1 antag,GPT2 inhibitor,NIH3T3 tox,Luciferase inh,HEK cytotox
O=C(NCc1cccs1)C1CCCCN1Cc1ccc(-c2ccsc2)cc1 (stereo not given),nt,i,25.1µM,nt,28.2µM
COC(=O)[C@@H]1Cc2c([nH]c3ccccc23)[C@H]2C[C@H](N3CCCCC3)C[C@@H](c3ccccc3F)N21,i,i,28µM,i,?
Cn1nc(C(=O)N2CCC3(CC2)N=C(c2cccc(Br)c2)NO3)c2ccccc21,i,i,?,i,45µM
CNC(=O)[C@@H]1[C@H]2CN(Cc3ccccn3)CCN2C[C@H]1c1ccccc1,nt,nt,i,nt,?
O=C1N(CCc2ccccc2)c2ccccc2C12CCN(Cc1ccncc1)C2 (stereo not given),?,?,35.5µM!,i,35.5µM
O=C(NCc1ccccc1Cl)c1ccc2nnc(Cc3ccc(Cl)cc3)n2c1,nt,i,?,nt,?
CC1=C[C@@H](CNS(=O)(=O)c2ccccc2)[C@H](C(C)C)C[C@H]1Cc1nnc(-c2ccncc2)o1,?,i,20µM,i,25µM
CC(C)(Oc1nn(Cc2cccc(Cl)c2)c2ccccc12)C(=O)N1CCOCC1,?,i,?,i,89µM
O=C(NC1CCOCC1)c1ccc2c(c1)OCCN(c1ccccc1)C2,i,i,?,i,79µM
CC1(C(=O)NC2CCOCC2)CN(Cc2ccccc2)Cc2ccc(Nc3ccccc3)nc21 (stereo not given),i,i,32µM,i,?
Cc1cccc(-c2cccc(CN3CCC(NC(=O)c4ccncc4)CC3)c2)c1,nt,i,32µM,nt,32µM
O=C(c1ccc(F)c(Cl)c1)N1CCC2(CC1)CN(c1ccccc1)C2=O,i,i,39.8µM,i,89.1µM
COc1ccccc1-c1cccc(CN2CCC(NC(=O)c3ccccc3F)CC2)c1,nt,i,?,nt,?
COc1ccccc1CN1CCCn2nc(C)c(-c3ccccc3[S+](C)(=O)[O-])c21,i,?,35µM,i,45µM
COCCN1CCCC[C@]2(C[C@H](C(=O)O)[C@H](c3ccco3)N2C(=O)CC(C)(C)C)C1=O,nt,nt,?,nt,i
COc1ccc(-c2[nH]nc3ncc(-c4ccc([S+](C)(=O)[O-])cc4)nc23)c(C)c1,i,i,?,i,56µM
O=C(Nc1ccccc1)N1CCN(Cc2ccccc2-c2cccnc2)CC1,nt,i,?,nt,?
CC(C)c1ccc(-n2cc(CN3CCCC(O)(CN(C)C)C3)cn2)cc1 (stereo not given),i,i,?,?,22.4µM
COc1cccc(C(=O)N2CCC(N3C[C@H](O)C[C@H]3C(=O)N3CC=C(c4ccccc4)CC3)CC2)c1,i,i,i,i,79µM
Cn1ncc2c(C(=O)NC3CCOCC3)cc(-c3cccc(F)c3)nc21,nt,nt,i,nt,i
Cc1ccccc1C1(O)CCN(C(=O)c2ccc(C#CC(C)(C)O)o2)C1 (stereo not given),i,i,35µM,i,?
O=C(NC1CCCC1)N1CCC(C(=O)N2CCC(c3ccccc3)CC2)CC1,nt,?,i,nt,i
CCOC(=O)C1CCN(C(=O)CC(c2ccc(OC)c(OC)c2)c2c[nH]c3c(CC)cccc23)CC1 (stereo not given),i,i,?,i,79µM
O=C(NCc1ccc(F)cc1)c1cn2cc(-c3ccc(F)cc3)sc2n1,nt,i,?,nt,?
Cc1noc2c(NC3CCC(O)CC3)cc(-c3ccc(Cl)cc3)nc12 (stereo not given),i,i,22µM,i,89µM
CCc1nc2c(c(-c3ccc(OC)cc3)n1)CN([S+](=O)([O-])c1cccc(OC)c1)CC2,nt,i,28µM,nt,i
Cc1ccc2c(n1)O[C@@H](COCc1ccccc1)CN(Cc1cccs1)C2=O,nt,i,25µM,nt,32µM
O=C(Cc1ccc(F)cc1)NCCNC(=O)c1cccc(-c2ccc(C(F)(F)F)cc2)c1,nt,i,i,nt,28µM
COc1ccc(-c2cc3c(ccn3C)c(C(=O)NCCc3cnc[nH]3)n2)cn1,i,i,25µM,i,?

# Source: PubChem BioAssay (National Center for Advancing Translational Sciences (NCATS))
